Hits are enriched below; roughly 21% of the tested compounds scored in any of these assays.
Shiga toxin inh = blocks Shiga toxin action in Vero cells; 290,000 compounds, 9.2% hits; inhibition, % at 38.7 µM; AID 2315; Vero cells, Shiga toxin protein synthesis inhibition reporter; in the data active means inhibition mostly above about 28%, no sharp cut-off; inactive means mostly below about 43%; further: 0% is about no effect
CHX counter = counter-screen for Shiga toxin inhibitors: cycloheximide protein synthesis inhibition | AID 2314 | 300,000 compounds, 12% hits | max response, % | cell reporter, cycloheximide protein synthesis inhibition counterscreen; in the data active means max response mostly above about 13%, no sharp cut-off; inactive means mostly below about 14%; further: read at 38.3 µM for the half of the compounds with a filed dose; 0% is about no effect
NS1 function inh = influenza NS1 inhibition | Potency, µM (series often up to 46.1 µM), inactives show at the highest dose activity, positive = more growth | 270,000 compounds, 0.4% hits | AID 2326; calls by dose curve; further: potency means the concentration at half of the fitted maximal effect; actives are rising curves; nearly all actives have a fitted effect of over 50% in size
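Read-out: OD600 growth recovery of NS1-expressing budding yeast. Cells grown overnight at 30C in -URA glucose medium, washed, resuspended and diluted 1:100 in 2% galactose assay medium, pH 6.0. Same strain lacking NS1 served as positive control.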
Sm TGR block = blocks Schistosoma mansoni thioredoxin glutathione reductase | Q962Y6 | purified TGR, DTNB reduction, TNB absorbance 405 nm | Potency, µM (doses to about 114 µM), without a hit: top-dose activity change, negative = inhibition, usual class: inhibitors | 360,000 compounds, 3% hits | AID 485364; further: potency means the concentration at half of the fitted maximal effect; on the % scale 0 is the no-effect control and ±100 the full control effect; nearly all actives have a fitted effect of over 60% in size
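First, TGR (20 nM dispensed) and NADPH were mixed with compound. Second, a 15 min room-temperature incubation followed. Third, further NADPH and then DTNB were added to start the reaction. Finally, TNB absorbance was monitored kinetically.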
Pf growth 48h = inhibits P. falciparum growth in the first generation, 48 h | P. falciparum luciferase growth in erythrocytes, 48 h | Potency, µM (highest dose often 28.7 µM), without a hit: at the top dose activity change, negative = inhibition, actives largely listed as inhibitors | 310,000 compounds, 5.9% hits | AID 504832; further: potency means the concentration at half of the fitted maximal effect; on the % scale 0 is the no-effect control and ±100 the full control effect
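Read-out is firefly luciferase luminescence from an integrated reporter in P. falciparum, so falling signal marks reduced parasite growth. Infected erythrocytes were at 2% hematocrit and 0.1% parasitemia (final) in Albumax-supplemented RPMI 1640.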
Pf growth 96h = P. falciparum growth inhibition at 96 hour, primary screen for plastid delayed-death inhibitors. P. falciparum luciferase reporter growth, 96 h. Potency, µM (highest dose often 28.7 µM), for inactives: at the highest dose activity change, negative = inhibition, most hits filed as inhibitors. 320,000 compounds, 6.9% hits. AID 504834; further: potency means the concentration at half of the fitted maximal effect; on the % scale 0 is the no-effect control and ±100 the full control effect
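P. falciparum expressing integrated firefly luciferase grown in erythrocytes (2% hematocrit, 0.05% parasitemia final) with compounds for 96 hours at 37 C, 5% CO2. Growth inhibition read as loss of luminescence after adding luciferase detection reagent.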
Numbers without * were called inactive; ? = inconclusive; . = no result given; [ ] = remark or other dose. Unless noted, the call rests on the fitted dose curve; in most records, active means well fitted curve in the direction sought with a large enough effect; inconclusive means small, poorly fitted or top-dose-only effect, or another doubt; inactive means no such curve, though single readings can be large; an effect the other way counts as inactive or inconclusive.

SMILES	Shiga toxin inh	CHX counter	NS1 function inh	Sm TGR block	Pf growth 48h	Pf growth 96h
O=C(O)Cn1cc(C(=S)N2CCOCC2)c2ccccc21	-15	-3	2%	-9%	-2%	.
C(#Cc1ccccc1)C[N+]1(CC#Cc2ccccc2)CCCCC1	-14	2	-12%	11%	-14%	-22%
COc1ccc2nc(N3C(=O)CC(Cc4ccc(C)cc4)C3=O)sc2c1 (stereo unspecified)	-12	-7	8%	5%	-2%	64%
Cc1cccc(/C(N)=N/OC(=O)Cc2cccs2)c1	96*	68*	1%	5%	178%	138%
C=CCNC(=O)C1=NOC(CNC(=O)c2c(-c3ccccc3Cl)noc2C)C1 (stereo unspecified)	8	4	4%	-1%	10%	7%
Cc1cc(C(=O)N/N=C2\CCCc3ccccc32)c(C)o1	51	26*	7%	-7%	89%	49%
CCOc1ccc(Nc2nc(N)nc(CSC(=S)N3CCN(c4ccccc4)CC3)n2)cc1	25	4	8%	0%	12µM*	13µM*
COc1ccc(NC(=O)CSc2nc(SC)ns2)cc1	89*	19*	-3%	-2%	118%	2%
CCOc1ccc(N2C(=O)CC(SCCN)C2=O)cc1 (stereo unspecified)	76*	31*	-4%	?	134%	-10%
COCC(C)OC(=O)c1c(N)n(-c2ccc(OC)c(OC)c2)c2nc3ccccc3nc12 (stereo unspecified)	-6	-1	1%	14%	23%	-2%
CCCCn1c(/C=N/Nc2nc3ccccc3[nH]2)nc2ccccc21	11	2	-42%	3%	1.9µM*	?
CC(C)c1ccc(S(=O)(=O)Nc2ccc3oc4c(c3c2)C(=O)CC(C)(C)C4)cc1	.	.	.	-12%	.	.
Cc1ccc(OCCCCCN2CCOCC2)cc1	8	-1	-2%	-15%	4%	117%
O=C(c1ccccc1Cl)N(C(=O)c1ccccc1Cl)c1nccc(-c2cccs2)n1	1	-2	-3%	1%	14%	8%
O=C1CC(N2CCCN(C3CC(=O)N(c4ccc(F)cc4)C3=O)CC2)C(=O)N1c1ccc(F)cc1 (stereo unspecified)	-5	4	-139%	20µM*	-2%	-2%
COc1ccccc1C1C2=C(CCCC2=O)N(CC(=O)O)C2=C1C(=O)CCC2	-15	-1	-7%	?	-3%	?
CN1CCc2nc(SCc3ccccc3Br)c(C#N)cc2C1	-14	-2	7%	22µM*	?	13%
COc1cc(O)c(C(=O)/C=C/c2ccccc2)c(OC)c1	70*	34*	-82%	-22%	?	?
CCCN1C2CCCC1CC(NC(=O)c1ccc(C(C)(C)C)cc1)C2 (stereo unspecified)	81	13*	-4%	12%	11%	0%
Cc1ccsc1C(=O)NCCc1nnc2ccccn12	72*	31*	-5%	-17%	132%	94%
Cn1c(=O)n(Cc2ccc(F)cc2)c(=O)c2c1nc1n2CCN1Cc1ccco1	-16	8	.	-6%	?	?
O=C(CCC(=O)OCC(=O)c1cccc([N+](=O)[O-])c1)Nc1cccc(Cl)c1Cl	2	-3	3%	-8%	18%	-1%
COc1ccc(C2=NN(C(=O)CCC(=O)O)C(c3cccs3)C2)cc1 (stereo unspecified)	-8	2	-1%	12%	83%	59%
C=CCOc1ccc(C2C(C#N)=C(N)N(Nc3ccccc3)C3=C2C(=O)CCC3)cc1OC (stereo unspecified)	-13	-3	10%	-3%	8.3µM*	4.7µM*
CCOc1ccc(CCNC(=O)CN2CCN(Cc3ccccc3F)C2=O)cc1OCC	-4	-3	1%	16%	?	1.5µM*
SMILES	Shiga toxin inh	CHX counter	NS1 function inh	Sm TGR block	Pf growth 48h	Pf growth 96h
COc1ccc(N2COC3c4cccc5cccc(c45)C32)cc1 (stereo unspecified)	45*	24*	5%	-15%	?	-3%
COc1ccccc1NC(=O)C(=O)NCC(c1ccco1)N1CCc2ccccc2C1 (stereo unspecified)	.	.	.	-12%	5.2µM*	?
CC(/C=C/c1ccccc1)=N\NC(=O)c1ccc2c(c1)OCCO2	48*	50*	-17%	6%	-2%	?
CC1CCCC(C)N1C(=O)CSc1nnc(COc2ccc(F)cc2)o1 (stereo unspecified)	15	-3	-4%	94%	-19%	6%
Cn1c(SC/C=C/c2ccccc2)nnc1-c1cnccn1	-2	10	-2%	-26%	?	2%
O=[As](O)(O)c1ccc(N=Nc2ccc(O)cc2)cc1	-5	-5	-3%	50µM*	?	2.9µM*
COc1ccc(NC(=S)NC(NC(=O)c2cccc(C)c2)C(Cl)(Cl)Cl)c([N+](=O)[O-])c1 (stereo unspecified)	-4	-1	2%	0%	3.3µM*	-19%
CC(=O)Nc1ccc(NC(=O)C(C)OC(=O)C(C)SCC(=O)Nc2ccc(F)cc2)cc1 (stereo unspecified)	.	.	.	-8%	-1%	55%
Cc1cccc(NC(=O)c2ccc(COc3ccccc3)o2)n1	40*	16*	-25%	-18%	27%	31%
COc1ccc(C2=NOC(C(=O)Nc3ccc4c(c3)OCCO4)C2)c(OC)c1 (stereo unspecified)	25	11	-3%	10%	?	?
COc1cccc2[nH]c(=O)c(-c3ccccc3)cc12	120*	61*	-34%	0%	-8%[0.00184 µM]	133%
COC(=O)c1ccc(/C=C2/SC(=S)N(CCC(=O)NCCCN3CCOCC3)C2=O)cc1	-4	2	2%	4%	0%	?
C=COC(=O)CSc1nc(-c2cccs2)ccc1C#N	38	31*	1%	-13%	54%	28%
CC(=O)Nc1cccc(-n2nnc(SCC(N)=O)n2)c1	-3	-1	-1%	0%	18%	15%
CC12CCC=CC1C(c1ccc(F)c(Br)c1)N(Cc1ccccc1)C2=O (stereo unspecified)	-3	2	.	.	.	.
CC(C(=O)NCc1cccs1)n1cccc1 (stereo unspecified)	37	-3	-3%	-4%	7%	?
c1coc(CNc2nc(N3CCCCC3)nc3ccccc23)c1	-7	-1	?	?	6.6µM*	.
